# PubChem BioAssay (NCI)
# Compounds without any hit were thinned out: in the full panel of roughly 79,000, 15% have a hit. Values without a mark were called inactive. The source made the active and inactive calls. Cut-off read from the data, not from the text of the source: active = growth inhibition above about 70%; inactive = the rest. *1 amine or outer side, *2 acyl side, *3 side chain or, on linkers, in order; H or OH if unused. Where a SMILES comes first, the peptide text is derived from it. Bridges are numbered along the chain shown (N, C = ends). Roman numbers before positions name the chains, in order. [ ]: non-standard residue; d: D form. Actinocin(9to1) = Cc1c2oc3c(C)ccc(C(=O)[*:1])c3nc-2c(C(=O)[*:2])c(N)c1=O; NMeV = CN[CH](C(=O)O)C(C)C; Pip = O=C(O)[CH]1CCCCN1; Sar = CNCC(=O)O
# Tests used:
# [1] = NCI Yeast Anticancer Drug Screen. Data for the rad50 strain (AID 155);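 note: 0% = growth of vehicle-only cultures of the same strain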; details: S. cerevisiae rad50 strain growth inhibition, stronger effect = higher value
# How it was run: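 Cells are treated with compound, grown, and their growth is then scored against vehicle-only cultures of the same repair-deficient yeast strain.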
# [2] = NCI Yeast Anticancer Drug Screen. Data for the mec2-1 strain (AID 157); details: S. cerevisiae mec2-1 strain, stronger effect = higher value
# How it was run: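 Cells of the genetically defined mec2-1 yeast strain are incubated with test compound. Inhibition of growth is calculated against vehicle-treated controls.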
# [3] = NCI Yeast Anticancer Drug Screen. Data for the sgs1 mgt1 strain (AID 161);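 note: 0% = growth of cultures given vehicle only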; details: S. cerevisiae sgs1 mgt1 strain, stronger effect = higher value
# How it was run: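 Read-out: growth inhibition vs vehicle controls. Cells: mutant yeast strain deficient in DNA damage repair.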
# [4] = NCI Yeast Anticancer Drug Screen. Data for the cln2 rad14 strain (AID 165);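 note: 0% = growth equal to vehicle treated cultures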; details: S. cerevisiae cln2 rad14 strain, stronger effect = higher value
# How it was run: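 The screen exposed genetically defined yeast (cln2 rad14) to test compounds and scored growth inhibition relative to vehicle-treated controls.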
# [5] = NCI Yeast Anticancer Drug Screen. Data for the bub3 strain (AID 167); details: S. cerevisiae bub3 mutant strain, stronger effect = higher value
# How it was run: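 Part of a panel of yeast mutants defective in DNA damage repair or cell cycle regulation. Each strain is grown with compound, and inhibition is calculated relative to solvent-treated cultures.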
# [6] = NCI Yeast Anticancer Drug Screen. Data for the mlh1 rad18 strain (AID 175); details: S. cerevisiae mlh1 rad18 strain growth inhibition, stronger effect = higher value
# How it was run: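 Compound-treated yeast growth, normalised to vehicle controls. Strain bears defined DNA repair mutations.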
# [7] = at 5.0 µM (retest, dose inferred, filed as 0.5)
# [8] = at 50.0 µM (retest, dose inferred, filed as 5.0)
SMILES,"growth inhibition [1, 7]","growth inhibition [1, 8]",growth inhibition ([1]; at 50.0 µM),"growth inhibition [2, 7]","growth inhibition [2, 8]",growth inhibition ([2]; at 50.0 µM),"growth inhibition [3, 7] [%]","growth inhibition [3, 8]",growth inhibition ([3]; at 50.0 µM),"growth inhibition [4, 7]","growth inhibition [4, 8]",growth inhibition ([4]; at 50.0 µM),"growth inhibition [5, 7]","growth inhibition [5, 8]",growth inhibition ([5]; at 50.0 µM),"growth inhibition [6, 7]","growth inhibition [6, 8]",growth inhibition ([6]; at 50.0 µM)
O=C1C=C(OCC=C(C(F)(F)F)C(F)(F)F)C(=O)c2ccccc21,-6%,18%,55.1%,27%,68%,64.8%,24,74% (active),66.9%,-1%,25%,49.4%,1%,52%,67.2%,45%,67%,80.3% (active)
O=C(CC(c1cccnc1)C(C(=O)c1ccc(Cl)cc1)C(CC(=O)c1ccc(Cl)cc1)c1cccnc1)c1ccc(Cl)cc1 (stereo not given),80% (active),92% (active),59.3%,48%,95% (active),65.2%,56,96% (active),52.2%,32%,96% (active),36.9%,11%,92% (active),30.8%,63%,93% (active),87.1% (active)
CCCCCCc1c(Cl)nc(Cl)nc1Cl,-1%,56%,65.8%,1%,43%,26.2%,-6,41%,63.5%,0%,15%,-46.6%,-1%,33%,25.1%,-2%,66%,87.2% (active)
O=C(O)C/C(=C\c1ccco1)C(=O)O,-8%,9%,44.9%,-4%,-9%,-11.5%,-4,-2%,-30.6%,-1%,-1%,38%,-8%,-13%,-27.9%,-4%,-7%,-16.4%
"Cc1c2oc3c(C)ccc(C(=O)NC4C(=O)NC(C(C)C)C(=O)N5CCCCC5C(=O)N(C)CC(=O)N(C)C(C(C)C)C(=O)OC4C)c3nc-2c(C(=O)NC2C(=O)NC(C(C)C)C(=O)N3CCCCC3C(=O)N(C)CC(=O)N(C)C(C(C)C)C(=O)OC2C)c(N)c1=O (stereo not given) (I: TV[Pip][Sar][NMeV] / II: TV[Pip][Sar][NMeV]; ester I:1-I:C, II:1-II:C; linker I:N-II:N via Actinocin(9to1); configuration not given here)",-11%,91% (active),69.4%,-22%,43%,48.3%,7,28%,59.4%,6%,64%,29.3%,0%,80% (active),73.6% (active),10%,79% (active),45.6%
CC(=O)NS(=O)(=O)c1ccc(N=Cc2cc(Cl)cc(Cl)c2O)cc1,25%,98% (active),83% (active),19%,99% (active),92.1% (active),13,79% (active),44.5%,46%,98% (active),87.8% (active),44%,99% (active),90.7% (active),67%,99% (active),88% (active)
CC1(C)OC2COC3(CNO)OC(C)(C)OC3C2O1 (stereo not given),0%,-4%,22.5%,-1%,1%,32.6%,-7,-2%,83.1% (active),-5%,8%,25.1%,–,–,–,-10%,-2%,69.7%
CC(C)(C)OC(=O)C(N(Cc1ccccc1)Cc1ccccc1)N(Cc1ccccc1)Cc1ccccc1,0%,14%,12.1%,2%,9%,20.6%,2,17%,24.4%,3%,10%,-2.05%,0%,11%,4.75%,3%,22%,30.3%
Cc1ccc(C(=O)CCCN2CCOCC2)c(C)c1,13%,46%,77.5% (active),5%,30%,38.8%,27,57%,58.8%,29%,63%,50.5%,–,–,–,5%,43%,72.8% (active)
O=C(Nc1ccccc1)ON=C1CCCCC1,3%,75% (active),80% (active),-31%,36%,63.6%,3,68%,94.2% (active),–,–,–,50%,44%,77.2% (active),5%,62%,89.6% (active)
Cc1cc(I)ccc1NC(=S)Nc1ccccc1F,-3%,62%,90.7% (active),-4%,79% (active),90.5% (active),-3,41%,86.5% (active),-19%,45%,70% (active),5%,86% (active),95.1% (active),-4%,68%,90.7% (active)
CCCCCCCCCCCCO,10%,23%,64.4%,9%,24%,42%,-4,28%,60.8%,0%,12%,-4.65%,-6%,51%,2.85%,12%,55%,76.4% (active)
Cn1c(=O)c2c(nc(OCC(C)(C)C)n2C)n(C)c1=O,4%,2%,-5.2%,0%,5%,10.9%,3,-1%,26.1%,9%,8%,8.75%,–,–,–,-13%,3%,23.8%
C(=C\c1cnnc2ccccc12)/c1cccnc1,11%,45%,20.8%,18%,37%,-10.8%,11,35%,2.15%,–,–,–,6%,22%,-13.2%,8%,36%,13.7%
N#CCCN(CCC#N)c1ccc(C(Sc2ccccc2)C(NC(=O)c2cc([N+](=O)[O-])ccc2Cl)C(=O)Sc2ccccc2)cc1 (stereo not given),29%,74% (active),75.7% (active),25%,93% (active),58.8%,30,85% (active),51.3%,–,–,–,22%,91% (active),74.7% (active),47%,85% (active),73.3% (active)
CC(=O)NC(CCC(=O)O)C(=O)O.[NH-]C1CCCCC1[NH-].[Pt+2] (stereo not given),96% (active),99% (active),99.5% (active),99% (active),99% (active),99.3% (active),–,–,–,88% (active),98% (active),99.4% (active),99% (active),98% (active),99% (active),96% (active),99% (active),99.2% (active)
CSC(SC)(C(=O)O)c1cc(C)no1,-7%,-23%,19.4%,-17%,-2%,16.6%,-17,-15%,2.55%,-7%,10%,45.2%,–,–,–,-2%,-21%,1.2%
Cc1cc(NC(=S)SCc2ccc3c(c2)OCO3)ccc1Cl,31%,98% (active),91.5% (active),16%,99% (active),91.8% (active),44,98% (active),91.5% (active),38%,98% (active),89.7% (active),52%,99% (active),91% (active),24%,97% (active),90.2% (active)
CCCCC(CCCC)=NNC(=S)SC,4%,85% (active),83.9% (active),5%,62%,45.1%,3,79% (active),66%,–,–,–,2%,80% (active),74.1% (active),-3%,87% (active),56.9%
CCCCCCCCCCCC(C)N (stereo not given),15%,83% (active),99% (active),4%,78% (active),99.5% (active),4,91% (active),98.7% (active),–,–,–,11%,86% (active),99.2% (active),2%,74% (active),98.1% (active)
